Bioassay records from PubChem BioAssay.
M1 antag: antagonists of rat M1 muscarinic receptor; CHO-M1 cells, Fluo-4 calcium, ACh EC80 antagonist mode; active compounds read low; B-score at 10 µM; hit rate 3.4% among 64,000;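 active = calcium fluorescence response, raw or row-and-column corrected B-score, differing from the plate sample mean either way at a set confidence level, mostly lower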
Target sequence (P08482 whole entry, looked up): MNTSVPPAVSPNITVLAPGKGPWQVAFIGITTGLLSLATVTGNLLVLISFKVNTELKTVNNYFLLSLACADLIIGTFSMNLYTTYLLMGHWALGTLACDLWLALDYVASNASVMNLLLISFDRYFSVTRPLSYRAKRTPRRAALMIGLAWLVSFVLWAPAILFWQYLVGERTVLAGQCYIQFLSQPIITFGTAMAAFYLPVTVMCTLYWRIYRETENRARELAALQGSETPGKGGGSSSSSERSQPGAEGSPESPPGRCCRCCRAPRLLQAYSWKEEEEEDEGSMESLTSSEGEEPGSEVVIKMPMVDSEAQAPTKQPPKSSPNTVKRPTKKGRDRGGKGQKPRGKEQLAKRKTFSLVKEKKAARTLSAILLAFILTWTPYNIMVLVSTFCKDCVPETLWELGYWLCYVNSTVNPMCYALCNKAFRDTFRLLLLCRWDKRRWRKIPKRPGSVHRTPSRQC
M1 agonist: M1 muscarinic receptor agonists, primary screen, CHO-M1 cells, Fluo-4 calcium, agonist mode; Muscarinic acetylcholine receptor M1; Fluo-4 calcium fluorescence; active compounds read high; B-score at 10 µM; hit rate 3% among 64,000;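 active = fluorescence rise, raw or as B-score row- and column-corrected plate score, outside the 99.7% band of its plate's samples, either direction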
MKP-1 inh: MKP-1 phosphatase inhibitors, primary screen, biochemical, in vitro; hit rate 0.15% among 65,000; recombinant MKP-1, OMFP hydrolysis fluorescence; Dual specificity protein phosphatase 1 (Homo sapiens), P28562; inhibition, %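 (compounds tested at a single concentration somewhere between 10 and 100 µM)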;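 active = inhibition above about 50%, limit read from the data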
Hsp90 inh: tumor Hsp90 inhibitors, primary screen, cell lysate, fluorescence polarization, NCI-N417 lysate. Heat shock protein HSP 90-alpha (Homo sapiens), P07900. Cy3B-geldanamycin FP displacement. inhibition, % at 30 µM. hit rate 0.35% among 64,000;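 active = inhibition above 50%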
Cdc25B block: inhibitors of Cdc25B phosphatase catalytic domain, primary screen, biochemical, OMFP fluorescence; AID 368, 2006; hit rate 0.1% among 65,000; recombinant Cdc25B, OMFP fluorescence Ex485/Em525; M-phase inducer phosphatase 2 (Homo sapiens), P30305; inhibition, %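 (compounds tested at 10 µM final in the well)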; in the data active = inhibition above about 50%
MMP13 inh: human MMP13 inhibitors, primary screen, biochemical, FRET peptide cleavage. inhibition, % at 4 µM. Collagenase 3 (Homo sapiens), P45452. AID 570, 2006. MMP-13 fTHP FRET cleavage, Mca fluorescence. hit rate 0.07% among 65,000;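 active = inhibition above the mean of compound-free control plate wells plus 3 SD, cut at about 14% in these data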
M1 antag conf: rat M1 muscarinic receptor antagonists, confirmation, CHO cells, Fluo-4 calcium, duplicate | calcium response (max-min fluorescence) at 10 µM | AID 677, 2007 | shares compounds with M1 antag | ACh EC80 antagonism; active compounds read low | hit rate 43% among 1,700;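 active = calcium response below the same-plate mean of wells given acetylcholine alone at its 80%-effect dose, minus 3 SD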
mGluR4 antag: human mGluR4 response to M1 antagonist hits, M1 allosteric modulator project, cell-based, antagonist mode, secondary assay 1. fluorescence response (max-min) at 10 µM. AID 678, 2007. hit rate 0.9% among 1,700. CHO-mGluR4 calcium flux, Fluo-4 fluorescence, glutamate EC80; active compounds read low. shares compounds with M1 antag;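 active = fluorescence response below the plate's average for near-maximal glutamate wells, less 3 SD of those wells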;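 note: raw unnormalized fluorescence span taken in the window right after glutamate addition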
A number is an active result; 0 = inactive; - = no result shown. A selection: hits, their analogues and other compounds. The true share with any hit is near 6.1%.

SMILES	M1 antag	M1 agonist	MKP-1 inh	Hsp90 inh	Cdc25B block	MMP13 inh	M1 antag conf	mGluR4 antag
O=C(Nc1ccccc1Cl)c1cc(S(=O)(=O)N2CCCC(C(=O)O)C2)ccc1F (configuration not stated)	-3.48	0	0	0	0	0	529	0
CC(C)c1cc(NC(=O)C(C)(C)C)cc(C(C)C)c1O	0	0	0	0	0	0	-	-
Cc1cc2c(c(=O)n1CCN(C)C)C(c1ccncc1)C(C#N)=C(N)O2 (configuration not stated)	-2.9	0	0	0	0	0	0	0
COc1ccc(Cn2nnnc2C(c2ccccc2Cl)N2CCN(C3CCCC3)CC2)cc1 (configuration not stated)	0	0	0	0	0	0	-	-
CCOC(=O)N1CCN(C(=O)c2ccc3c(c2)ncn3C2CCCC2)CC1	-2.28	0	0	0	0	0	0	0
CCc1sc(NS(C)(=O)=O)nc1-c1ccccc1	0	0	0	0	0	0	-	-
CCN1CCC[C@H]1CNC(=O)c1c(O)c(Cl)cc(Cl)c1OC	-	-	-	0	-	-	-	-
CCN1C(=O)/C(=C\N2CCCCCC2)SC1=S	-8.72	0	0	0	0	0	16.3	0
CC1CCN(CC(O)COC2CCC(C(C)(C)C)CC2)CC1 (configuration not stated)	-4	0	0	0	0	0	0	0
COc1cc(NC(=O)c2ccc(COCC(F)(F)F)o2)cc(OC)c1OC	0	0	0	0	0	0	-	-
COc1cccc(C(=O)Nc2ccc3nc(N4CCOCC4)cc(C)c3c2)c1	0	0	0	0	0	0	-	-
CCOC(=O)N1CCN(C(=O)C2CCC(CNS(=O)(=O)c3ccc(Cl)cc3)CC2)CC1 (configuration not stated)	-2.9	0	0	0	0	0	0	0
COC(=O)C1CCN(c2nc3ccccc3nc2C(C#N)C(=O)OCC(C)C)CC1 (configuration not stated)	0	0	0	0	0	0	-	-
Cc1ccc(-c2nnc(SCC(=O)N3CCCC3)o2)cc1	0	0	0	0	0	0	-	-
NC(=O)COc1ccc(=O)n(-c2ccccc2)n1	-2.4	0	0	0	0	0	0	0
CN1/C(=C\C(=O)c2cccs2)Sc2ccccc21	-6.5	0	0	0	0	0	0	0
CC1(C)Cc2c(C#N)c(N3CCOCC3)nc(-c3ccccc3)c2CO1	0	0	0	0	0	0	-	-
CCOc1ccc2c(c1)c1nnc(SCC(=O)N3CCCCC3C)nc1n2C (configuration not stated)	-3.2	0	0	0	0	0	0	0
CCCCC(=O)NC1(C(F)(F)F)C(=O)Nc2c1c(=O)[nH]c(=O)n2Cc1ccco1 (configuration not stated)	-4.7	0	0	0	0	0	0	0
CCN1CCCC1CNCc1ccc(Cl)cc1Cl (configuration not stated)	-3.1	0	0	0	0	0	529	0
COc1ccc(OC)c(NC(=O)c2cc3n(n2)C(C(F)(F)F)CC(c2ccc4c(c2)OCO4)N3)c1 (configuration not stated)	0	0	0	0	0	0	-	-
CCOC(=O)c1cc2sccc2n1CC(=O)Nc1ccc2c(c1)OCCO2	-0.93	0	0	0	0	0	0	0
COC(=O)/C=c1/sc2nc3ccccc3n2c1=O	-2.5	0	0	0	0	0	0	0
Cc1nc(NCc2ccco2)c2c3c(sc2n1)CCC3	-1.87	0	0	0	0	0	0	0
O=C(NCCN1CCCCC1)Nc1ccc(F)c(Cl)c1	-2.8	0	0	0	0	0	0	0
SMILES	M1 antag	M1 agonist	MKP-1 inh	Hsp90 inh	Cdc25B block	MMP13 inh	M1 antag conf	mGluR4 antag
Cc1c(NC2=C(Cl)C(=O)N(c3ccccc3)C2=O)c(=O)n(-c2ccccc2)n1C	-6.27	0	0	0	0	0	151	0
COc1cc2c(=O)n(Cc3ccccc3)c(=O)n(CC(=O)C(C)(C)C)c2cc1OC	-2.1	0	0	-	0	0	0	0
Cc1nnc(SCCn2c(N3CC(C)CC(C)C3)nc3c2c(=O)[nH]c(=O)n3C)s1 (configuration not stated)	0	0	0	0	0	0	-	-
O=C(CSc1nc2cc(Cl)ccc2s1)NC(=O)NCc1ccco1	-2.11	0	0	0	0	0	0	0
Cc1cc(C)nc(SCC(=O)Nc2ccc(S(=O)(=O)Nc3nccs3)cc2)n1	0	0	0	0	0	0	-	-
O=c1c2c3nc4ccccc4nc3n(CC3CCCO3)c2ncn1CCc1ccccc1 (configuration not stated)	0	0	0	0	0	0	-	-
O=C(CN1CCN(C(c2ccccc2)c2ccccc2)CC1)N1CCOCC1	-19	0	0	0	0	0	179	0
O=C(NC1CCN(Cc2ccccc2)CC1)C1COc2ccccc2O1 (configuration not stated)	-4.5	0	0	0	0	0	377	0
Cc1cccn2c(=O)c3cc(C(=O)NCc4ccco4)c(=N)n(C(C)C)c3nc12	0	0	0	0	0	0	-	-
CN1CCC2(CCN3CCc4c(oc5ccccc45)C3C2)N(C)C1=O (configuration not stated)	-	-	-	0	-	-	-	-
CCN1CCN(c2cc(C)c3cc(NC(=O)c4cncc(Br)c4)ccc3n2)CC1	-5	0	0	-	0	0	250	0
COc1cc(NC(=O)C2CCN(S(=O)(=O)c3ccc(Cl)cc3)CC2)ccc1-n1cnnn1	0	0	0	0	0	0	-	-
O=C(NC1CCCCCCC1)c1ccccc1O	-2.2	0	0	0	0	0	0	0
C=CCn1cnc2c(c1=O)c1nc3ccccc3nc1n2-c1ccc(C)cc1	0	0	0	0	0	0	-	-
O=C(NCC1COc2ccccc2O1)C1CCC(CNc2c(N3CCCCC3)c(=O)c2=O)CC1 (configuration not stated)	0	0	0	0	0	0	-	-
CC(CCc1ccc(O)cc1)N(C)CCc1ccccc1 (configuration not stated)	-3.1	0	0	0	0	0	404	0
COC(=O)\C(C(C)=O)=C(/C=C/C=C/N(C)C)N(C)C	-2.4	0	0	0	0	0	0	0
CCOc1ccc(CNc2ccc3c(c2)nc(C)n3C)cc1	-6	0	0	0	0	0	448	0
CCN(CC)CCCNC(CC(=O)O)C(=O)O (configuration not stated)	0	0	0	0	0	0	-	-
CC(=O)Nc1ccc(CN2CCCCCCC2)cc1	-1.9	0	0	0	0	0	488	0
CCN1CCN(Cc2ccc(NC(=O)Nc3ccccc3Cl)cc2)CC1	-3	0	0	0	0	0	0	0
CCOCCCNC(=O)NC12CC3CC(CC(C3)C1)C2	-5.1	0	0	0	0	0	0	0
